According to PubChem BioAssay (NCATS):
Unmarked numbers belong to inactive results. Inconclusive results are not listed. A call without a number means that no potency is given here. Activity calls are given as the source filed them. Calls follow the shape of the dose curve; as a rule, active = well fitted curve in the direction sought with a large enough effect; inconclusive = small, poorly fitted or top-dose-only effect, or another doubt; inactive = no such curve, though single readings can be large; an effect the other way counts as inactive or inconclusive.

What was measured:
[1] = Primary qHTS for inhibitors of nuclear receptor binding SET domain protein 2 (NSD2) in an RCH-ACV wild type WT cells (2C) (AID 1645877); also: nearly all actives have a fitted effect of over 70% in size; also: potency is read from the fitted curve at half-maximal effect
[2] = target: Glutathione peroxidase 1 (Homo sapiens) (UniProt P07203); assay: Primary qHTS Assay for Inhibitors of Recombinant Selenoprotein Glutathione Peroxidase 1 (GPX1) (AID 1845191); also: nearly all actives have a fitted effect of over 65% in size
Sequence of Glutathione peroxidase 1 (Homo sapiens) (P07203 whole entry, looked up): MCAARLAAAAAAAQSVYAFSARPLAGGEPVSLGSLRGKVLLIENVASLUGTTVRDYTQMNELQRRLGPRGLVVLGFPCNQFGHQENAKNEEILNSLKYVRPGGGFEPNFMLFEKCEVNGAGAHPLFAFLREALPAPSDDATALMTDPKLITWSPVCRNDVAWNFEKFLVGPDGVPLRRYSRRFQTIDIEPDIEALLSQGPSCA
Method in brief: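 GR-coupled readout: NADPH consumption tracked by fluorescence, ex 340/em 450 nm, at t=0 and after 15 min at RT. Final mix 10 nM GPX1, 1 mM GSH, 0.5 mM CHP, 0.5 mM NADPH, 100 nM GR, 0.01% BSA, following 30 min enzyme–compound preincubation.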

[3] = target: Phospholipid hydroperoxide glutathione peroxidase GPX4 (Homo sapiens) (UniProt P36969); assay: Primary qHTS Assay for Inhibitors of Recombinant Selenoprotein Glutathione Peroxidase 4 (GPX4) (AID 1845192); also: nearly all actives have a fitted effect of over 65% in size
Sequence of Phospholipid hydroperoxide glutathione peroxidase GPX4 (Homo sapiens) (P36969 whole entry, looked up): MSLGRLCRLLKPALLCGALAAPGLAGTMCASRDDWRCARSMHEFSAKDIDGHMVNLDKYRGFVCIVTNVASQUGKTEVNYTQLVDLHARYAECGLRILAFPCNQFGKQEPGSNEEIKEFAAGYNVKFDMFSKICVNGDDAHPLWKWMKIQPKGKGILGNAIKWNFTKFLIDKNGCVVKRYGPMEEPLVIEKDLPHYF
Method in brief: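 Steps: GPX4 plus compound, 30 min RT; add GR/GSH/NADPH master mix; start with cumene hydroperoxide; read 340/450 nm fluorescence at 0 and 15 min. Finals were 200 nM GPX4, 1 mM GSH, 0.5 mM CHP, 0.5 mM NADPH, 100 nM GR.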

[4] = target: Luciferin 4-monooxygenase (Photinus pyralis) (UniProt P08659); assay: Primary firefly luciferase (FLuc) qHTS assay for identification of artifact compounds. (AID 1845220); also: nearly all actives have a fitted effect of over 60% in size
Method in brief: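 Titrated compounds were incubated 15 min at RT, protected from light, with luciferin and ATP at 10 uM; reaction started with 10 nM FLuc, luminescence imaged at 5 min, and concentration-response fitted by Hill equation.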

[5] = Primary fluorescence-based thiol-reactive (MSTI) qHTS assay for identification of artifact compounds. (AID 1845221); also: nearly all actives have a fitted effect of over 65% in size; also: potency is read from the fitted curve at half-maximal effect
Method in brief: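 First, 4 uM MSTI in 2% DMSO/PBS pH 7.4 was dispensed; next, compounds were added; then plates sat 1 h at room temperature without light. Finally, emission at 598 nm was recorded.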

[6] = tested on: Nanoluciferase (engineered Oplophorus gracilirostris luciferase); assay: Primary Nanoluciferase (NLuc) qHTS assay for identification of artifact compounds. (AID 1845222);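 also: NLuc secreted into diluted conditioned medium of S16 cells; series mostly up to about 54 µM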
Method in brief: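 qHTS format, against NLuc in S16 cell-conditioned medium. Nano-Glo substrate 1:100 was added after 15 min at room temperature. Luminescence was taken after a further 5 min.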

[7] = Primary redox qHTS assay for identification of artifact compounds. (AID 1845223)
Method in brief: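 Redox-cycling detection via DTT (250 uM final) oxidation coupled to Amplex Red (25 uM)/HRP (250 mU/mL) in HBSS. 15 min preincubation plus 30 min after DTT, room temperature. Ex/Em 525/598 nm; 4-parameter Hill fit against DMSO and 10 uM DA3003.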

SMILES	Potency [1]	Potency [2]	Potency [3]	Potency [4]	Potency [5]	Potency [6]	Potency [7]
CN(C)CC1CCOC1(c1ccccc1)c1ccccc1 (stereo unspecified)	inactive	inactive	inactive	inactive	inactive	inactive	inactive
C=C1[C@H](OC(C)=O)[C@H]2[C@@H](OC(C)=O)[C@](C)(OC(C)=O)C[C@]2(OC(C)=O)C(=O)[C@H](C)/C=C/C(C)(C)C(=O)[C@H](OC(=O)C(C)CC)[C@H]1OC(C)=O (stereo partly specified)	inactive	inactive	inactive	inactive	inactive	inactive	inactive
C=C1CCC[C@]2(C)CC[C@@H](C(=C)C(=O)O)[C@H](O)[C@@H]12	inactive	inactive	inactive	inactive	inactive	inactive	inactive
CC1=C(C)C(=O)OC(C(C)C2CCC3C4C5OC5C5(O)CC(OC6OC(CO)C(OC7OC(C)C(O)C(O)C7O)C(O)C6O)CC(O)C5(C)C4CCC23C)C1 (stereo unspecified)	inactive	inactive	inactive	inactive	inactive	inactive	inactive
CC/C=C\C/C=C\C/C=C\CCCCCCCC(=O)OCC(O)COC1OC(CO)C(O)C(O)C1O (stereo unspecified)	inactive	inactive	inactive	inactive	inactive	inactive	inactive
COc1cc(O)cc(C)c1C(=O)O[C@H]1[C@@H](OC(C)=O)[C@H](n2ccc(=O)[nH]c2=O)O[C@@H]1CO	inactive	inactive	inactive	inactive	inactive	inactive	inactive
COc1ccccc1Oc1ccc(N(Cc2cccnc2)S(=O)(=O)CC(F)(F)F)cc1	inactive	inactive	inactive	inactive	inactive	inactive	inactive
C=C1C[C@@]23CCC4[C@@](C)(CCC[C@@]4(C)C(=O)OC)C2CC[C@@H]1C3 (stereo partly specified)	inactive	inactive	inactive	inactive	inactive	inactive	inactive
COc1ccc2[nH]c3c(-c4cccc5ccccc45)nccc3c2c1	0.578 µM (active)	inactive	inactive	inactive	inactive	inactive	inactive
O=C(Nc1nc2ccccc2n1CCc1ccccc1)c1ccccc1	5.15 µM (active)	inactive	inactive	inactive	inactive	inactive	inactive
Cc1[nH]c2ccccc2c1C1=C(NCCc2ccc(F)cc2)C(=O)N(C)C1=O	8.17 µM (active)	inactive	inactive	inactive	1.5 µM (active)	inactive	inactive
OCc1ccc(O[C@@H]2O[C@H](CO)[C@@H](O)[C@H](O)[C@H]2O)cc1	inactive	inactive	inactive	inactive	inactive	inactive	inactive
C/C=C(/COC(=O)/C(C)=C/C)C(=O)OC(CC)c1ccc(OC)c(OC)c1 (stereo unspecified)	inactive	inactive	inactive	inactive	inactive	inactive	inactive
COc1ccc(/C=C/C(=O)O[C@@H]2[C@@H](O)[C@@H](O)[C@H](O[C@@H]3C=C(CO)[C@H]4[C@H](O[C@@H]5O[C@H](CO)[C@@H](O)[C@H](O)[C@H]5O)OC=C[C@H]43)O[C@H]2C)cc1O	inactive	inactive	inactive	inactive	3.98 µM (active)	inactive	inactive
COc1cc2c(cc1O)[C@H](c1ccc(O[C@@H]3O[C@H](CO)[C@@H](O)[C@H](O)[C@H]3O)c(OC)c1)[C@@H](CO)[C@](O)(CO)C2	inactive	inactive	inactive	inactive	5.19 µM (active)	inactive	inactive
C=C(C)C1CCC2(C(=O)O)CCC3(C(=O)O)C(CCC4C5(C)CCC(O)C(C)(C(=O)O)C5CCC43C)C12 (stereo unspecified)	inactive	inactive	inactive	inactive	inactive	inactive	inactive
C/C(=C\CCC1(C)C2CCC(C2)C1(C)O)C(=O)O (stereo unspecified)	inactive	inactive	inactive	inactive	inactive	inactive	inactive
CC(=O)O[C@@H]1C[C@H](O)[C@@]23CO[C@H](O)[C@]1(C)C2C[C@@H](O)[C@]1(C)C3C(=O)[C@H](OC(C)=O)[C@@]2(C)[C@H](c3ccoc3)C[C@H]3O[C@]321 (stereo partly specified)	0.0216 µM (active)	inactive	inactive	inactive	inactive	inactive	inactive
